# Screens (PubChem)
# L929 necroptosis = blocks zVAD induced death of L929 cells; L929 zVAD necroptosis rescue, ATP luminescence, 24 h; with zVAD 60 µM; actives 0.38% (n = 220,000); viability rescue, % at 10 µM;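 active = activation, scaled between plate controls, above about 75%, limit read from the data; inactive = activation under that limit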
# HIF activator = HIF pathway transcriptional activation; activation, % at 7.5 µM (by protocol); actives 0.32% (n = 300,000); U2OS HRE-luciferase reporter, luminescence; normalized: DMSO 0%, desferrioxamine 100%; AID 1910;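 active = mean activation of at least 10% of the iron chelator positive control signal, with at least half of replicates also reaching 10%; inconclusive = mean and replicate majority disagree about reaching 10%; inactive = mean and most replicates under 10%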
# TNF necrop inh = blocks TNF-alpha induced death of Jurkat FADD-/- cells; actives 0.068% (n = 220,000); AID 463075; activation (protection from cell death), % at 10 µM; Jurkat FADD-/- TNF necroptosis rescue, ATP luminescence, 24 h; 0 = TNF only, 100 = no-TNF cells;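 active = activation, meaning protection from cell death, of at least 50% relative to plate controls; inactive = activation below 50%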;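 also: necroptosis triggered by 40 ng/mL TNF-alpha added together with compound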
# Calb FLC = affects C. albicans growth with fluconazole; C. albicans CaCi-2 (fluconazole-resistant clinical isolate) + fluconazole, Alamar Blue growth, 48 h; growth inhibition, % (no concentration beside the values); actives 0.57% (n = 300,000); AID 1979;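 active = growth inhibition above about 58% in most replicates, limit read from the data, passing the limit was not always enough; inconclusive = exactly half the replicates above a set limit; inactive = most replicates below a set limit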;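 also: all wells also contain fluconazole at 8 µg/ml as a sub-toxic cotreatment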
# zVAD necrop conf = confirmed blocker of zVAD induced death in L929 cells; shares compounds with L929 necroptosis; L929 zVAD-induced necroptosis rescue, ATP luminescence, 24 h; activation (protection from necroptosis), % at 10 µM; actives 16% (n = 760);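 active = mean protection from necroptosis of at least 50% over duplicate tests; inactive = mean protection below 50%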
# A number is an active result; 0 = inactive; ? = inconclusive; - = not tested or not shown. A selection: hits, their analogues and other compounds. The true share with any hit is near 1.1%.
SMILES,L929 necroptosis,HIF activator,TNF necrop inh,Calb FLC,zVAD necrop conf
N#CCOc1ccc2oc(-c3ccco3)cc(=O)c2c1,76,0,0,0,0
Cn1c(=O)cc(SCC(=O)Nc2ccccn2)c2ccccc21,81,0,0,0,0
CCOC(=O)c1c(C)[nH]c(C)c1S(=O)(=O)NC1CCN(C(=O)OCC)CC1,-,0,-,0,-
Cc1cccc(OCCCC(=O)Nc2nccs2)c1,89,0,0,0,0
CCn1c(CC(=O)Nc2ccccc2C)nnc1SCC(=O)NC1CCCC1,-,0,-,0,-
COc1cccc(NC(=O)Nc2ccc(C(C)(C)C)cc2)c1,79,0,0,0,0
CC1(C)CC(=O)C2=C(C1)Oc1nc3ccccc3cc1C2C(C#N)C#N (centres undefined),90,0,0,0,0
C=CCNC(=S)NN=C1CCCCCCC1,0,0,0,0,-
CCn1cnc2sc(C)c(C)c2c1=O,0,-,0,-,-
CC(C)C(=O)Nc1nc2ccc(S(C)(=O)=O)cc2s1,84,0,0,0,0
Cc1ccc2c(c1)C(=C(C#N)C#N)C(=O)N2CCN1CCOCC1,89,0,0,0,0
CCCNC(=O)COc1cccc(C(=O)NCc2ccccc2)c1,0,0,0,0,-
CCCCn1c(N)c(N(Cc2ccccc2OC)C(=O)c2ccc([N+](=O)[O-])s2)c(=O)[nH]c1=O,-,0,-,0,-
N/C(=N\O)c1cccc(CS(=O)(=O)c2ccccn2)c1,0,0,0,0,-
CCCc1cc(C(=O)Nc2nccs2)cs1,99,0,0,0,80
c1ccc(CNc2ncnc3ccccc23)cc1,0,0,0,0,-
O=C(N/N=C/c1c(O)ccc2ccccc12)Nc1ccccc1,-,0,-,0,-
Cc1onc(-c2c(Cl)cccc2Cl)c1C(=O)N=C(N)N1CCOCC1,0,0,0,0,-
O=C(COC(=O)c1ccc(-c2nnc(-c3ccccc3)o2)cc1)c1ccccc1,78,0,0,0,0
Cc1ccc(CNS(=O)(=O)c2cc3c4c(c2)CCN4C(=O)CC3)cc1,-,0,-,0,-
COc1cccc(NC(=O)Nc2ccncc2)c1,0,0,0,?,-
CC1(C)CC(=O)C=C(Nc2ccc(Cl)cc2)C1,-,0,-,0,-
COC(=O)c1ccc(NC(=O)Nc2ccc(OC)cc2)cc1,83,0,0,0,0
O=C(COc1ccc2c3c(c(=O)oc2c1)CCC3)NCC(O)c1ccccc1 (centres undefined),-,0,-,0,-
COc1ccc(S(=O)(=O)N(C)c2ccc(C(=O)Nc3ccccc3C(=O)N3CCOCC3)cc2)cc1OC,-,0,-,0,-
SMILES,L929 necroptosis,HIF activator,TNF necrop inh,Calb FLC,zVAD necrop conf
CC(C)CC(=O)N1CC(C)N(C(=O)CC(C)C)CC1C (centres undefined),0,0,0,0,-
O=C(Nc1ccccc1)Nc1nccs1,85,0,0,0,0
O=c1cc(-c2cccnc2)oc2c1ccc1ccccc12,75,0,0,0,0
O=C(Cc1ccccc1)Nc1ncccn1,-,0,-,0,-
N#Cc1c(Cl)nc(-c2ccncc2)nc1-c1ccccc1,-,0,-,0,-
O=C1CC(/C=C/c2ccc(Cl)cc2)=Nc2ccccc2N1,77,0,0,0,0
O=c1[nH][nH]cc1C=Nc1ccccc1O,75,0,0,0,0
COC(C(=O)Nc1ccc(F)cc1F)c1ccccc1 (centres undefined),83,0,97,0,0
O=C(CN(C(=O)CCC(=O)Nc1nccs1)c1ccc(F)cc1)NCC1CCCO1 (centres undefined),0,0,0,0,-
CC(=O)Nc1ccc(S(=O)(=O)Nc2c(NC3CCCCC3)c3ccccc3oc2=O)cc1,-,0,-,0,-
COc1ccc(-n2cnnc2SCC(=O)Nc2cc(C(C)(C)C)nn2-c2ccccc2)cc1,85,0,0,0,81
O=C(Nc1ccc(NC(=O)c2ccccc2O)cc1)Nc1ccc(F)cc1F,78,0,0,0,0
C#Cc1cccc(C(=O)N2CCCC(CCC(=O)NCc3ccccc3F)C2)c1 (centres undefined),-,0,-,0,-
N#C/C(=C\c1cccc2ccccc12)c1nn(-c2ccccc2)c(N)c1C#N,0,0,0,0,-
Cc1occc1C(=O)N/N=C/c1c[nH]c2ccccc12,0,0,0,0,-
COCCN1C(=O)N[C@@H](c2cccc(C(F)(F)F)c2)[C@H](C(C)=O)[C@H]1C,-,0,-,0,-
O=C(Nc1nccs1)c1cccc(NC(=O)C(F)(F)F)c1,97,0,0,0,0
CCCCCC1C/C(=N\O)C=C(C)C1C(=O)OC (centres undefined),0,0,0,0,-
NC(=O)COc1ccc2oc(-c3ccccc3)cc(=O)c2c1,81,0,0,0,0
O=C(Nc1ccc2nc(-c3ccccc3)[nH]c2c1)c1ccco1,0,0,0,0,-
CC(/C=C1\SC(=Nc2cccnc2)NC1=O)=C\c1ccccc1,0,0,0,0,-
CC(=O)N(C)c1ccc(NC(=O)Nc2ccc(C)c(C)c2)cc1,77,0,0,0,0
Cc1ccc2c(c1)C(=C(C#N)C#N)C(=O)N2CCN1CCCCC1,90,0,0,0,0
CS(=O)(=O)c1ccc2nc(NC(=O)Cc3ccccc3)sc2c1,76,0,0,0,0
CCn1nccc1C(=O)Nc1nccs1,85,-,0,-,0
SMILES,L929 necroptosis,HIF activator,TNF necrop inh,Calb FLC,zVAD necrop conf
CCN(CC)CC(=O)NCC1(c2ccccc2)CCCC1,0,0,0,0,-
N#C/C(=C(\O)c1ccco1)c1ccccn1,105,0,0,0,57
N#CC(C(=O)c1ccco1)c1ccccn1 (centres undefined),81,0,0,0,56
CCn1nc(C(=O)OCC(=O)Nc2ncc(Cl)c(C)c2Cl)c2ccccc2c1=O,0,0,0,0,-
O=C(CCC(=O)N1CCN(C(=O)c2ccco2)CC1)c1ccc(F)cc1,76,0,0,0,0
COc1cccc(NC(=O)NC(C)C2CC3CCC2C3)c1 (centres undefined),75,0,0,0,0
COc1cc(/C=C2\Oc3cc(O)ccc3C2=O)ccc1O,76,0,0,0,0
NS(=O)(=O)c1ccc(CNC(=O)C(Cc2ccccc2)NS(=O)(=O)c2ccccc2F)cc1 (centres undefined),-,0,-,0,-
Cc1cccc2[nH]c(-c3ccc(NC(=O)c4ccco4)cc3)nc12,84,0,0,0,0
Nc1nc(NC(=O)c2ccccc2)nn1-c1ccccc1,-,0,0,0,-
COc1cccc(CN(CC(=O)NCc2ccc(F)cc2)C(=O)c2ccco2)c1,-,0,-,0,-
Cn1nnnc1SCC(=O)Nc1cc(C(C)(C)C)nn1-c1ccccc1,0,0,0,0,-
Cc1c(C)c2c(OCC(=O)N3CCC(C(N)=O)CC3)cc3c(c2oc1=O)CCC(C)(C)O3,-,0,-,0,-
O=C1NCC(O)=C1C=Nc1ccccc1O,77,0,0,0,0
COc1ccc(C(=O)Nc2nccs2)cc1OC,80,0,0,0,0
CCN(CC(=O)NC(=O)Nc1ccccc1F)Cc1ccccc1,-,0,-,0,-
